FLuc counter = inhibits or activates purified firefly luciferase, miR-21 counter-screen; purified FLuc, Km substrates, luminescence inhibition; Potency, µM (top dose mostly 57.5 µM), inactives show at the highest dose activity change, negative = inhibition, usual class: inhibitors; 360,000 compounds, 6.9% hits; AID 588342;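 also: plate controls were vehicle for no effect and reference inhibitor for full effect; nearly all actives have a fitted effect of over 55% in size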
Target sequence (P08659 whole entry, looked up): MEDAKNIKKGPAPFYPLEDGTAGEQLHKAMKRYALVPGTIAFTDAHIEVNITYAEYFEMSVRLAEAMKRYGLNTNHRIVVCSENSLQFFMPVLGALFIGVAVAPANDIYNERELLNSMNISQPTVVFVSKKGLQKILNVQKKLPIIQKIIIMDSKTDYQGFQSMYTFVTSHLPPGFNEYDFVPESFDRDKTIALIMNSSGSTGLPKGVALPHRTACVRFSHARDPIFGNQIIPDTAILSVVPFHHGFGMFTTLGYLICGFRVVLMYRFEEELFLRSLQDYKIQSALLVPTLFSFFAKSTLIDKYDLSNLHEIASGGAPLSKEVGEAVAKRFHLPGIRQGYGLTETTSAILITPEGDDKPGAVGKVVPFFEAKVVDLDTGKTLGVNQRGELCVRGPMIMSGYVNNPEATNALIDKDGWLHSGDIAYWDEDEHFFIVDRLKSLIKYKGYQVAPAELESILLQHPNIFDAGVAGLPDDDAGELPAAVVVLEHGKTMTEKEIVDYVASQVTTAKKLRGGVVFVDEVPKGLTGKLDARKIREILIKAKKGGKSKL
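Purified P. pyralis luciferase (10nM final) with 10uM D-luciferin and 10uM ATP (Km levels) in 50mM Tris acetate pH 7.5, 10mM Mg acetate, 0.01% Tween-20, 0.05% BSA; qHTS 6-point titration, ~60 µM downward; luminescence read.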
NPC1 prom act = NPC1 promoter activation. AID 485313. Potency, µM (top dose mostly 9.22 µM), inactives show at the highest dose activation, most hits filed as activators. 320,000 compounds, 2.4% hits. Huh7 NPC1 promoter luciferase reporter, 24 h; also: % of control where 0% means no effect; nearly all actives have a fitted effect of over 60% in size
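Cells: Huh7 expressing luciferase under the NPC1 promoter, 1500/well. Seeded 2 h, compound added, incubated 24 h at 37 °C. Luciferase reagent, 10 min ambient, then luminescence.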
SMN2 splice up = SMN2 splice variant enhancement; Potency, µM (doses to about 46.1 µM), inactives show at the top dose activity change, positive = activation, most hits filed as activators; 210,000 compounds, 2.8% hits; HEK293 SMN2-luciferase splicing reporter, luminescence, 30-36 h; also: % of control where 0% means no effect; nearly all actives have a fitted effect of over 55% in size
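HEK293 cells carry an SMN2 […]–luciferase reporter in which exon 7 inclusion puts luciferase in frame. Cells were plated 10-12 h before compound addition, then incubated 30-36 h at 37C. ONE-Glo luminescence was read; sodium butyrate at 4.5 mM final served as control.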
Rab9 prom act = activates the Rab9 promoter. Huh7 Rab9 promoter-luciferase reporter, luminescence, 24 h. Potency, µM (doses to about 9.22 µM), without a hit: at the top dose activation, negative = inhibition, usual class: activators. 320,000 compounds, 2.8% hits. AID 485297; also: % of control where 0% means no effect; nearly all actives have a fitted effect of over 60% in size
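Luciferase signal after 10 min detection reagent at ambient indicates Rab9 promoter upregulation; stably transfected Huh7 cells were treated 24 h with compound in DMSO at 37 °C, 5% CO2.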
p53 reactivation = mutant p53 re-activation in reporter cells; 320,000 compounds, 0.063% hits; AID 504706; H1299 p53-A138V BP100-luciferase reporter, luminescence, 24 h; Potency, µM (doses to about 92.2 µM), for the others: at the top dose activity change, positive = activation, actives largely listed as activators; also: % of control where 0% means no effect; nearly all actives have a fitted effect of over 45% in size
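p53-null H1299 cells stably carrying temperature-sensitive p53-A138V and a BP100-luciferase reporter were pinned with compounds (4-point, 1:5 series) and held 24 hrs at 37 deg C. Luminescence was read 10 min after detection reagent.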
ELG1 genotoxic = induces genotoxicity in HEK293T cells with luciferase-tagged ELG1 | HEK293T ELG1-luciferase reporter, luminescence, 16 h | Potency, µM (highest dose often 46 µM), for inactives: at the top dose activity change, positive = activation, actives largely listed as activators | 330,000 compounds, 1.3% hits | AID 504466; also: % of control where 0% means no effect; nearly all actives have a fitted effect of over 60% in size
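Genotoxicity was scored as increased ELG1-luciferase reporter signal, measured by ONE-Glo luminescence (30 min, room temperature). Compound or vehicle exposure of the HEK293T reporter cells lasted 16 hr at 37°C.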
* = called active by the depositor; ? = inconclusive; . = no result given; [ ] = another dose, or the depositor's remark. Hits are enriched below; roughly 7.3% of the tested compounds scored in any of these assays. Calls follow the shape of the dose curve; as a rule, active = well fitted curve in the direction sought with a large enough effect; inconclusive = small, poorly fitted or top-dose-only effect, or another doubt; inactive = no such curve, though single readings can be large; an effect the other way counts as inactive or inconclusive. Potency is read from the fitted curve at half-maximal effect.

SMILES	FLuc counter	NPC1 prom act	SMN2 splice up	Rab9 prom act	p53 reactivation	ELG1 genotoxic
COc1ccc(OCc2cc(C(=O)N3CCN(CC4CC4)CC3)no2)c(Cl)c1	?	?	.	?	?	4.6%[9.26 µM]
Cc1csc2c(N3CCN(C(=S)Nc4ccc(F)cc4F)CC3)ncnc12	23.9µM*	-1.4%	.	-3.4%	-0.6%	0.5%
COC1=C(Nc2ccc(OC)cc2)C(=O)c2ccccc2C1=O	19µM*	27.9%	?	?	?	3.6%
CC(=O)c1cccc(NC(=O)c2c(N3CCCC3=O)c3cc(F)ccc3n2C)c1	1.0%	.	.	.	.	.
Cc1ccsc1/C=N\NC(=O)c1cc(C(C)(C)C)[nH]n1	12µM*	2.82µM*	11.2µM*	2.82µM*	4.0%	?
Cc1ccc(Cn2c(SCc3ccc(C(=O)O)cc3)nc3cccnc32)cc1	16.9µM*	.	-3.4%	.	.	.
COCCCNC(=O)c1cc(Nc2ccc(OC)cc2OC)nc2ccccc12	19µM*	12.3%	.	-6.5%	-4.2%	-7.4%
O=S(=O)(NC1CCCC1)c1cccc(S(=O)(=O)N2CCC(n3nnc4ccccc43)CC2)c1	-2.4%	-2.6%	-19.2%	-7.8%	5.2%	-8.9%
COc1ccc(Cl)cc1NC(=O)CN(C)C(=O)CCSc1ccc(C)cc1	19µM*	0.8%	.	-7.7%	-6.3%	-0.4%
O=C(/C=C/c1c(F)cccc1Cl)N1CCc2ccccc2C1	16.9µM*	21.0%	.	18.4%	6.5%	8.4%
Cc1ccccc1N=Nc1c(C)[nH]n(C(N)=S)c1=O	?	10.1%	-2.7%	1.1%	?	0.2%
Cc1cc(C)c(NC(=O)C2CCN(c3nc4ccccc4n4cccc34)CC2)c(C)c1	3.0%	.	.	.	.	.
CCOC(=O)C1CCCN(C(=O)CNC(=O)c2nn(-c3ccc(OC)c(Cl)c3)c(=O)c3ccccc23)C1 (centres undefined)	6.75µM*	-1.0%	.	0.5%	4.1%	-11.7%
CCCCN=C(C)c1c(O)c2ccccc2oc1=O	19µM*	?	?	3.98µM*	?	?
O=C(N/N=C\c1ccc(Cl)s1)C1COc2ccccc2O1 (centres undefined)	-15.4%	-16.9%	.	2.4%	3.8%	1.2%
COC(=O)c1c(C)[nH]c(O)c1C=Nc1ccc(C#N)cc1	-4.7%	-5.1%	?	-2.9%	-1.4%	7.5%
COc1ccc(CNc2ncnc3c2cnn3-c2ccc(Cl)cc2)cc1	-5.2%	.	.	.	.	.
CN(C)c1ccc(/C=N/NC(=O)c2ccccc2Cl)cc1	16.9µM*	-1.2%	22.4µM*	12.8%	?	?
Cc1ccc(-c2noc(-c3ccccc3C(=O)NCc3ccco3)n2)cc1	5.36µM*	16.2%	.	16.5%	3.3%	5.9%
O=C(O)c1cc(-c2cccs2)nc2cc3c(cc12)OCCO3	9.53µM*	2.7%	?	-1.1%	10.3%	10.5%
COC(=O)c1sc(NC(=O)CSc2nnnn2C)nc1C	16.9µM*	2.24µM*	.	2µM*	?	14.6µM*
CC(Oc1ccc(Cl)cc1Cl)c1nc(-c2ccccn2)no1 (centres undefined)	15.1µM*	?	28.4%	?	17.7%	?
CC(=O)c1cnc2c(-c3ccc(Cl)cc3)cnn2c1C	?	22.0%	12.6µM*	?	?	?
Cc1ccc(OCC(=O)Nc2ccc(-c3nc4ccccc4o3)cc2)c(C)c1	-0.7%	.	?	.	.	.
COc1ccc(-c2cc3ccccc3[nH]2)cc1	4.78µM*	3.55µM*	.	2µM*	?	?
SMILES	FLuc counter	NPC1 prom act	SMN2 splice up	Rab9 prom act	p53 reactivation	ELG1 genotoxic
Cc1cccc(Cn2c(SCc3ccc(C(=O)NC4CCCC4)cc3)nc3cccnc32)c1	-1.6%	.	.	.	.	.
c1ccc(-c2nc3ccccc3nc2-c2ccccn2)nc1	-6.5%	2.3%	38.9%	0.2%	0.4%	-0.1%
O=C(/C=C/c1ccco1)Nc1ccc(F)cc1	13.5µM*	3.98µM*	.	3.98µM*	.	.
Cc1c(CC(=O)O)c(=O)oc2c(C)c3occ(-c4ccccc4)c3cc12	-8.8%	-2.8%	.	2.8%	9.9%	-0.3%
Cc1nn(-c2nc3ccccc3s2)c(N)c1-c1ccc(Cl)cc1	3.01µM*	?	11.2µM*	?	?	?
Cc1ccccc1C(=O)N1CCC(N2CCN(Cc3ccc(F)cc3)C(=O)C2=O)CC1	-0.9%	.	.	.	.	.
CC(NC(=O)c1ccc(Cn2c(SCc3ccccc3)nc3cccnc32)cc1)c1ccccc1 (centres undefined)	-2.3%	.	.	.	.	.
Cn1c(NCc2ccccc2F)nc2ccccc21	16.9µM*	.	12.6µM*	.	.	.
COC(=O)c1c(C)[nH]c(C=Nc2ccc(OC)cc2)c1C	7.57µM*	3.0%	.	-1.9%	-0.7%	5.4%
Cc1ccc(-c2noc(COC(=O)c3ccco3)n2)cc1	9.53µM*	19.5%	.	4.0%	?	11.5%
COc1ccc2c(CNCCc3ccc(SC)cc3)c(C(=O)O)n(Cc3ccc(F)cc3)c2c1	-0.7%	.	.	.	.	.
COc1ccccc1NC(=O)c1ccc(NC(=O)c2ccc(=O)[nH]c2)cc1	-11.0%	0.3%	.	1.6%	6.5%	3.7%
CC1=C(C(=O)Nc2cccnc2)C(c2ccc(F)cc2)n2nc(-c3cccc(C)c3)nc2N1 (centres undefined)	1.7%	.	-7.2%	.	.	.
CCn1c(SCC(=O)c2ccccc2)nnc1-c1cccs1	9.53µM*	?	7.7%	?	?	?
CC(C)C(NS(=O)(=O)c1ccc2c(c1)oc(=O)n2C)C(=O)NCCc1ccccc1 (centres undefined)	-2.7%	.	-5.2%	.	.	.
N#C/C(=C(/O)COC(=O)c1ccccc1O)c1nc2ccccc2s1	21.3µM*	-3.1%	-42.0%	0.7%	-2.2%	-8.8%
COc1ccc(-c2onc(C)c2C)cc1S(=O)(=O)N1c2ccccc2CC1C (centres undefined)	-1.4%	.	.	.	.	.
O=C(COC(=O)c1cccnc1)c1ccc(Cl)c(Cl)c1	16.9µM*	-2.7%	-2.2%	0.2%	-2.7%	0.6%
NC(=O)COc1ccccc1	0.2%	-3.8%	.	-4.8%	8.7%	-3.4%
Clc1ccc(/C=N/Nc2nnc(-c3ncc[nH]3)c3ccccc23)cc1	0.849µM*	4.47µM*	?	2.82µM*	8.3%	-3.7%
NS(=O)(=O)c1ccc(NC(=O)CSc2nnc(NC3CC3)s2)cc1	-1.4%	-3.2%	.	1.3%	9.6%	-0.8%
